Reference: PMC7826789 (International Journal of Molecular Sciences, 2021)

Legend:
Conditions in all cases: Compound Concentration (nM):1000
CDKL3 = test system: CDKL3
CDKL5 = test system: CDKL5
CHEK1 = test system: CHEK1
CHEK2 = test system: CHEK2
CIT = test system: CIT
CLK1 = test system: CLK1
CLK2 = test system: CLK2
CLK3 = test system: CLK3
CLK4 = test system: CLK4
CSK = test system: CSK
CSNK1A1L = test system: CSNK1A1L
CSNK1A1 = test system: CSNK1A1
CSNK1D = test system: CSNK1D
CSNK1E = test system: CSNK1E
CSNK1G1 = test system: CSNK1G1
CSNK1G2 = test system: CSNK1G2
CSNK1G3 = test system: CSNK1G3
CSNK2A1 = test system: CSNK2A1
CSF1R-autoinhibited = test system: CSF1R-autoinhibited
CSF1R = test system: CSF1R
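Further: KINOMEscan scanMAX binding as percent activity remaining versus control; lower means stronger binding.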

| SMILES | Percent Control (CDKL3) [%] | Percent Control (CDKL5) [%] | Percent Control (CHEK1) [%] | Percent Control (CHEK2) [%] | Percent Control (CIT) [%] | Percent Control (CLK1) [%] | Percent Control (CLK2) [%] | Percent Control (CLK3) [%] | Percent Control (CLK4) [%] | Percent Control (CSK) [%] | Percent Control (CSNK1A1L) [%] | Percent Control (CSNK1A1) [%] | Percent Control (CSNK1D) [%] | Percent Control (CSNK1E) [%] | Percent Control (CSNK1G1) [%] | Percent Control (CSNK1G2) [%] | Percent Control (CSNK1G3) [%] | Percent Control (CSNK2A1) [%] | Percent Control (CSF1R-autoinhibited) [%] | Percent Control (CSF1R) [%] |
| --- | --- | --- | --- | --- | --- | --- | --- | --- | --- | --- | --- | --- | --- | --- | --- | --- | --- | --- | --- | --- |
| COc1ccc(COc2ccc(Cc3cnc(N)nc3N)cc2OC)cc1 [GW632580X] | 90 | 84 | 91 | 100 | 80 | 100 | 91 | 100 | 100 | 87 | 86 | 100 | 100 | 100 | 88 | 88 | 100 | 90 |  |  |
| COC(=O)Nc1nc2ccc(Oc3ccc(NC(=O)Nc4cc(C(F)(F)F)ccc4F)cc3)cc2s1.Cl [GW693917A] | 15 | 38 | 95 | 76 | 1.8 | 42 | 100 | 82 | 100 | 70 | 92 | 83 | 100 | 98 | 96 | 100 | 94 | 91 | 86 | 2.3 |
| O=C(Nc1n[nH]c2nc(-c3ccc(O)cc3)c(Br)cc12)C1CC1 [SB-725317] | 100 | 37 | 100 | 100 | 51 | 100 | 95 | 100 | 100 | 100 | 100 | 100 | 100 | 85 | 100 | 100 | 100 | 87 | 96 | 100 |
| CN(C)CCNC(=O)Nc1ccc(N(C)c2ccnc(Nc3ccc(CS(C)(=O)=O)cc3)n2)cc1.Cl [GW830900A] | 100 | 100 | 100 | 93 | 100 | 85 | 94 | 99 | 100 | 98 | 85 | 79 | 93 | 88 | 90 | 96 | 95 | 78 | 41 | 0.6 |
| COc1cccc(-n2ncc3c(N/N=C/c4ccncc4)ncnc32)c1 [GW784752X] | 46 | 5.1 | 100 | 87 | 86 | 42 | 61 | 100 | 45 | 78 | 91 | 94 | 92 | 100 | 100 | 100 | 100 | 20 | 96 | 100 |
| COc1cc(C=NNc2ncnc3c2cnn3-c2ccccc2)ccc1O [GW513184X] | 100 | 100 | 100 | 97 | 96 | 48 | 83 | 82 | 60 | 100 | 100 | 77 | 86 | 51 | 100 | 57 | 93 | 28 | 100 | 100 |
| Cl.O=C(Nc1ccc(Oc2ccc3[nH]c(NC(=O)c4ccccc4)nc3c2)cc1)Nc1cc(C(F)(F)F)ccc1F [GW709042A] | 96 | 100 | 96 | 100 | 0 | 44 | 100 | 100 | 79 | 96 | 97 | 100 | 87 | 83 | 100 | 100 | 100 | 92 | 79 | 6.1 |
| CN(C)c1cc2c(Nc3ccc4c(cnn4Cc4ccccc4)c3)ncnc2cn1 [GW282974X] | 100 | 40 | 85 | 2.9 | 79 | 75 | 86 | 100 | 100 | 23 | 84 | 82 | 97 | 85 | 80 | 100 | 100 | 82 | 100 | 100 |
| CC(C)COC(=O)c1ccc2c(c1)/C(=C/Nc1ccc(S(N)(=O)=O)cc1)C(=O)N2 [GW416981X] | 64 | 5.1 | 100 | 42 | 86 | 18 | 2.3 | 98 | 41 | 100 | 50 | 99 | 100 | 100 | 96 | 94 | 100 | 9 | 95 | 100 |
| COc1cccc(-c2c[nH]c3c(N/N=C/c4ccncc4)ncnc23)c1 [GW814408X] | 8 | 4.2 | 100 | 86 | 54 | 30 | 44 | 80 | 30 | 66 | 100 | 88 | 92 | 83 | 100 | 90 | 100 | 14 | 74 | 46 |
| Cc1cc(O)cc(C)c1/C=C/c1cncc(C(N)=O)c1 [GW435821X] | 100 | 100 | 100 | 99 | 98 | 89 | 100 | 100 | 74 | 80 | 100 | 100 | 100 | 86 | 100 | 100 | 100 | 90 | 87 | 34 |
| NS(=O)(=O)c1ccc(N/N=C2\C(=O)Nc3ccc(Cl)cc32)cc1 [GW280670X] | 100 | 100 | 100 | 100 | 100 | 100 | 100 | 100 | 96 | 100 | 100 | 100 | 100 | 93 | 100 | 100 | 100 | 81 | 60 | 100 |
| CCc1ccc(Oc2nccc(-c3c(-c4ccc(F)cc4)ncn3C3CCNCC3)n2)cc1 [SB-242719] | 100 | 84 | 90 | 84 | 1.2 | 100 | 70 | 100 | 100 | 80 | 66 | 5.1 | 1.7 | 0.4 | 83 | 40 | 53 | 77 | 77 | 100 |
| COc1cc(/C=N/Nc2ncnc3[nH]ncc23)ccc1O [GW578748X] | 97 | 100 | 7 | 51 | 83 | 19 | 29 | 85 | 50 | 67 | 94 | 61 | 57 | 60 | 67 | 42 | 79 | 8.7 | 56 | 93 |
| CCn1c(-c2nonc2N)nc2c(C#CC(C)(C)O)nc(OCCNC)cc21.Cl [GSK949675] | 100 | 100 | 100 | 86 | 44 | 100 | 87 | 100 | 90 | 100 | 100 | 94 | 100 | 100 | 100 | 92 | 100 | 100 | 100 | 100 |
| COc1cc2ncn(-c3cc(O[C@H](C)c4ccccc4Cl)c(C(N)=O)s3)c2cc1OC [GSK237701A] | 76 | 100 | 100 | 100 | 100 | 81 | 90 | 77 | 68 | 88 | 60 | 88 | 100 | 100 | 85 | 89 | 100 | 83 | 70 | 63 |
| COc1ccccc1-c1cc(/C=C2\C(=O)Nc3ncc(Br)cc32)cc(Br)c1O [GW442130X] | 93 | 88 | 100 | 79 | 89 | 100 | 67 | 84 | 85 | 100 | 100 | 100 | 94 | 79 | 100 | 94 | 100 | 66 | 100 | 100 |
| NS(=O)(=O)c1ccc(N/N=C2\C(=O)Nc3ccc(C(=O)NCc4ccncc4)cc32)cc1 [GW300657X] | 84 | 6.5 | 100 | 67 | 87 | 67 | 17 | 92 | 75 | 87 | 60 | 83 | 92 | 98 | 87 | 100 | 67 | 53 | 83 | 99 |
| COc1cc2ncnc(Nc3ccc4c(cnn4Cc4ccccc4)c3)c2cc1OC.Cl [GW282449A] | 100 | 55 | 100 | 0 | 100 | 100 | 100 | 100 | 100 | 5.1 | 100 | 100 | 100 | 97 | 100 | 100 | 100 | 82 | 100 | 100 |
| Cl.O=C(Nc1ccc(Oc2ccc3[nH]c(NC(=O)c4ccco4)nc3c2)cc1)Nc1cc(C(F)(F)F)ccc1F [GW683134A] | 100 | 100 | 88 | 97 | 0.4 | 47 | 89 | 100 | 44 | 85 | 90 | 100 | 98 | 93 | 100 | 100 | 100 | 88 | 79 | 1.5 |
